In paper PMC7862700, “An all-to-all approach to the identification of sequence-specific readers for epigenetic DNA modifications on cytosine” one finds binding signal data, which are given here for two sequences.

Holding throughout (experiment): DAPPL (digital affinity profiling via proximity ligation, sequencing); 10 mM Tris-HCl pH 7.5, 50 mM NaCl, 1 mM DTT, 4% glycerol, room temperature, 30 min; GST-TFs on glutathione beads, 16-mer random dsDNA library, 0.1% formaldehyde crosslink after washing; high values mean tight binding
Common to all, as to conditions: protein: recombinant; tags: N-terminal GST; dsDNA, one strand shown

One assay addresses T1, FLI1 (Homo sapiens, UniProt Q01543 1-452).
T1 sequence: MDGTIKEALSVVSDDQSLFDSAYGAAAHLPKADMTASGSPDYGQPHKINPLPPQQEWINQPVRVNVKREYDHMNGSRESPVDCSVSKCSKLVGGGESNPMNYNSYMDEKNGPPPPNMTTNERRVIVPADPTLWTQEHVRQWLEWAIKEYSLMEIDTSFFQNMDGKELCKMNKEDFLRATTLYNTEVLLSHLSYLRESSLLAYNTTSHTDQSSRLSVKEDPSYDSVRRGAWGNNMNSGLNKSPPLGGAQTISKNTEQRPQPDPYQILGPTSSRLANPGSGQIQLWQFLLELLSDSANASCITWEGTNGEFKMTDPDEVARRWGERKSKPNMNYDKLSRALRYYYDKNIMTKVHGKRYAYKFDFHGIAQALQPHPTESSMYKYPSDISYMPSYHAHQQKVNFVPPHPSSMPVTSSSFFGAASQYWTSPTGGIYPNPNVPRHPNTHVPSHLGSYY
In outline: (§1)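 Human transcription factors were made in yeast as GST fusions, captured on glutathione beads and barcoded with DNA. With a tag-only sample included, the pool was incubated with 200 nmole of a random double-stranded 16-mer DNA library in Tris/NaCl/DTT/glycerol buffer at room temperature for 30 min, then crosslinked with 0.1% formaldehyde after washing, ligated by proximity, amplified and sequenced. For binding signal, each hexamer's read frequency for a factor is divided by its frequency for the tag-only sample.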

Another assay concerns the target ELF1 (Homo sapiens, UniProt P32519 1-619). In short, it runs like this:
as §1

The target of the next assay is T2, EHF (Homo sapiens, UniProt Q9NZC4 1-300).
T2 sequence: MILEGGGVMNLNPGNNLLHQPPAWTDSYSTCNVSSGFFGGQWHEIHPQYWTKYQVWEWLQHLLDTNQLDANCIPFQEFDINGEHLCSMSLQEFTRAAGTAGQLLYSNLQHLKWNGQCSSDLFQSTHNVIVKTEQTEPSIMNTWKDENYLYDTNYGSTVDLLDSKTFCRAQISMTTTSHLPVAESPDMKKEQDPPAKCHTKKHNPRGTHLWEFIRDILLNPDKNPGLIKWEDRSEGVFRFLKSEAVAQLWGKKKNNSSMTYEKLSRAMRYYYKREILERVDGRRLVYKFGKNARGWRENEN
In short, it runs like this: as §1

The target in a further assay is T3, ELK3 (Homo sapiens, UniProt P41970 1-407).
T3 sequence: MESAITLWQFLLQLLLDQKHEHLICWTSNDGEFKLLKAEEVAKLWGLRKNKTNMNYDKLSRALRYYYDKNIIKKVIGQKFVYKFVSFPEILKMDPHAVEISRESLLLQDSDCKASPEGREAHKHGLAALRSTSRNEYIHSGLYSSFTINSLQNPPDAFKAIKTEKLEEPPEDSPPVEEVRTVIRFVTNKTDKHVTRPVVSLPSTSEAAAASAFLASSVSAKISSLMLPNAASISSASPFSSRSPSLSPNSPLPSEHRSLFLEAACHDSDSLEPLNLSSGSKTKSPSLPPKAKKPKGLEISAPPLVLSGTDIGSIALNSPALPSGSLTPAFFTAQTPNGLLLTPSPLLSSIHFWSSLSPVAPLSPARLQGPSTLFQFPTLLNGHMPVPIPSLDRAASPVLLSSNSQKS
In short, it runs like this:
as §1

Another assay deals with T4, SPIC (Homo sapiens, UniProt Q8N5J4 1-248).
T4 sequence: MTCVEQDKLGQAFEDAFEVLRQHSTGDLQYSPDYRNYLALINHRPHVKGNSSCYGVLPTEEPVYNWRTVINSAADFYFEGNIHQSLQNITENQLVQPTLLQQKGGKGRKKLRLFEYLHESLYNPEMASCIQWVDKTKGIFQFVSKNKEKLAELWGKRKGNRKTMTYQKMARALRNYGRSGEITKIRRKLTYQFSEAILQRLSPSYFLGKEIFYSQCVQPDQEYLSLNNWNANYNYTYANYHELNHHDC
In short, it runs like this: as §1

In another assay the target is ELF4 (Homo sapiens, UniProt Q99607 1-663). In short, it runs like this: as §1
A further assay deals with T5, ETV2 (Homo sapiens, UniProt O00321 1-342).
T5 sequence: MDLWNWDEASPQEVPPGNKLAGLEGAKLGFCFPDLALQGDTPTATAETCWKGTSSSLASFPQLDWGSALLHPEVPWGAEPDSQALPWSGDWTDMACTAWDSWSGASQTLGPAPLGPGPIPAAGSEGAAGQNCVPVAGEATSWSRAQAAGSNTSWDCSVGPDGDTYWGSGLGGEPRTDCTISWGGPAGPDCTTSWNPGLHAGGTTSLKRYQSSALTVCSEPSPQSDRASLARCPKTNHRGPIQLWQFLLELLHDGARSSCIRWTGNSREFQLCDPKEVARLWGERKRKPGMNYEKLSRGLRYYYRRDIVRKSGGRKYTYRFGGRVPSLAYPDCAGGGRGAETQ
In outline:
as §1

The next assay has as its target T6, ELF3 (Homo sapiens, UniProt P78545 1-371).
T6 sequence: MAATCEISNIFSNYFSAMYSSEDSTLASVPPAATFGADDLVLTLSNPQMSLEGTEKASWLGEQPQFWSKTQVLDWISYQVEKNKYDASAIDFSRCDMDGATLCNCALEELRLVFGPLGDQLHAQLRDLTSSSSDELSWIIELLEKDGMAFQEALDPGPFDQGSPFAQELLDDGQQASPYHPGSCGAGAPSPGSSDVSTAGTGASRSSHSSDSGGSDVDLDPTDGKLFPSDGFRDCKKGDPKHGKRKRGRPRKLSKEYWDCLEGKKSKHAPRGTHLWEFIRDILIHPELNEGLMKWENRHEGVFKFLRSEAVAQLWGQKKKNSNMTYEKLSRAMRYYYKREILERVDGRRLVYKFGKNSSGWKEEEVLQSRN
In short, it runs like this: as §1

The target of a further assay is ETV1 (Homo sapiens, UniProt P50549 1-477). In short, it runs like this: as §1
In another assay the target is T7, ERF (Homo sapiens, UniProt P50548 1-548).
T7 sequence: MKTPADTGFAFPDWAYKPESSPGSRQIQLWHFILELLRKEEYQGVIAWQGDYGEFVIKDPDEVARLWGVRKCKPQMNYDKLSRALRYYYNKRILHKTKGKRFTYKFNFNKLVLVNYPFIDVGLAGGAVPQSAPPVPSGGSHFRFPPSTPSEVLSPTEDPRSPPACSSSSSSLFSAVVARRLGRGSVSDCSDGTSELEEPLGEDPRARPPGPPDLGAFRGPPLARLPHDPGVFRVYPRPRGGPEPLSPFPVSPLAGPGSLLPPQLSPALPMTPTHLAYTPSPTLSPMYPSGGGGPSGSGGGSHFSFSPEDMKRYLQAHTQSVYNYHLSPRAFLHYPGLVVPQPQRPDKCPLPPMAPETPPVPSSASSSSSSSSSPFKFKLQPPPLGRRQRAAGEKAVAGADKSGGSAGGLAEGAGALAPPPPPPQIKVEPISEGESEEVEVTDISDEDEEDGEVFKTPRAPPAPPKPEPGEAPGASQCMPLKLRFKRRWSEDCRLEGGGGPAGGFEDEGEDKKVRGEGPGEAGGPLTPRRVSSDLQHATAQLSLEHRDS
In outline: as §1

The next assay deals with T8, ETV7 (Homo sapiens, UniProt Q9Y603 1-341).
T8 sequence: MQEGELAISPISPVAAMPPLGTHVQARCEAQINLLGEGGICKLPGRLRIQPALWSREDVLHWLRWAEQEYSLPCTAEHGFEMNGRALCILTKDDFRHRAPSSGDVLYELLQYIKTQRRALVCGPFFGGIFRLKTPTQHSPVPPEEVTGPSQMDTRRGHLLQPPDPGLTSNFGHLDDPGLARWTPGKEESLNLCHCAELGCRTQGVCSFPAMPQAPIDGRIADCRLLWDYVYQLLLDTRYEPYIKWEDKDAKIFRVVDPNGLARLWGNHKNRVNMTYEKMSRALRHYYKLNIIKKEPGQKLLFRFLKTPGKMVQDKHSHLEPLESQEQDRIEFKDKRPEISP
In short, it runs like this:
as §1

Another assay addresses T9, ETV3 (Homo sapiens, UniProt P41162-2 1-143).
T9 sequence: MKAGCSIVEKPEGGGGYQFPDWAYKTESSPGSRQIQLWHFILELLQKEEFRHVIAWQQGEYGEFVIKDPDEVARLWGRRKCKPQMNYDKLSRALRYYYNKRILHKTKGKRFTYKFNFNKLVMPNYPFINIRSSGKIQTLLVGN
In short, it runs like this:
as §1

The target in a further assay is SPIB (Homo sapiens, UniProt Q01892 1-262). In outline:
as §1

Chain of ELF4 (Q99607 whole entry): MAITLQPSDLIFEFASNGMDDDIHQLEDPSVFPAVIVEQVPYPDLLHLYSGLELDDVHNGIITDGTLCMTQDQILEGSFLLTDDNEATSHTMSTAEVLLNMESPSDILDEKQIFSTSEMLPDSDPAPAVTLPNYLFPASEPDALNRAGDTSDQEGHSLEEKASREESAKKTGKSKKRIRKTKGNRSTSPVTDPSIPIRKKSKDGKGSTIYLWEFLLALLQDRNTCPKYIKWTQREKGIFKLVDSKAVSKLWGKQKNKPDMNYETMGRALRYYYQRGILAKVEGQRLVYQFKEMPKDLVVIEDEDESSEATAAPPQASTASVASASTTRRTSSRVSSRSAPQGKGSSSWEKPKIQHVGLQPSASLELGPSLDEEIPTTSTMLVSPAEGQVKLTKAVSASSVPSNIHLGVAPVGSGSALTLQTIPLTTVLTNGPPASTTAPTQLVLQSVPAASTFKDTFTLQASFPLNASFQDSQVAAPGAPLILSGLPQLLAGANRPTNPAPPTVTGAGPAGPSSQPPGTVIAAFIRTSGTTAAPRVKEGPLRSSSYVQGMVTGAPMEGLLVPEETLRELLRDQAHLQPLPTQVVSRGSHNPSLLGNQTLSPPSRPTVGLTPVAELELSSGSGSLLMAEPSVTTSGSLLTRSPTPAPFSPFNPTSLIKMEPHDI
Chain of SPIB (Q01892 whole entry): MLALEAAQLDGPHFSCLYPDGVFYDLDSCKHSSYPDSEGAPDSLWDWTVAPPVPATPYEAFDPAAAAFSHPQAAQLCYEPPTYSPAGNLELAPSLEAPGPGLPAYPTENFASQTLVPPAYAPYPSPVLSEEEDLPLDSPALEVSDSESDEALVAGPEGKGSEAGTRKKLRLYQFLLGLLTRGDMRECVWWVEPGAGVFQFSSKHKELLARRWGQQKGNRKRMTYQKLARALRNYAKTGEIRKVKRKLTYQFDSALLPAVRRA
Chain of ELF1 (P32519 whole entry): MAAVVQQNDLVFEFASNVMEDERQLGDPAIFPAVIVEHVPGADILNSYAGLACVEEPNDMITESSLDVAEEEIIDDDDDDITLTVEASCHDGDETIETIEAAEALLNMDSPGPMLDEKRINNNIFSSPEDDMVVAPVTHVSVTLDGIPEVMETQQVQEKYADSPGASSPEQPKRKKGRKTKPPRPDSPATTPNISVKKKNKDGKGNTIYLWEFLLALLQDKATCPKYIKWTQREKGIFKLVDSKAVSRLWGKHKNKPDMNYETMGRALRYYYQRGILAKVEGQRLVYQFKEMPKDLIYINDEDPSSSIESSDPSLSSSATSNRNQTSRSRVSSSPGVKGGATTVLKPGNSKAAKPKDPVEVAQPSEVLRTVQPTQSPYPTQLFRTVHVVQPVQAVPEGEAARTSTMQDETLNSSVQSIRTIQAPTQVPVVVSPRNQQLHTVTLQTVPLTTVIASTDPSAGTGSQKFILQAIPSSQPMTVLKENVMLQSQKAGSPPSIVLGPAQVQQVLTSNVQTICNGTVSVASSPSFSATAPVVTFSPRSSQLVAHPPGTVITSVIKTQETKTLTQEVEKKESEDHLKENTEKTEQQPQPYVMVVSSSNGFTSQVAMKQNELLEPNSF
Chain of ETV1 (P50549 whole entry): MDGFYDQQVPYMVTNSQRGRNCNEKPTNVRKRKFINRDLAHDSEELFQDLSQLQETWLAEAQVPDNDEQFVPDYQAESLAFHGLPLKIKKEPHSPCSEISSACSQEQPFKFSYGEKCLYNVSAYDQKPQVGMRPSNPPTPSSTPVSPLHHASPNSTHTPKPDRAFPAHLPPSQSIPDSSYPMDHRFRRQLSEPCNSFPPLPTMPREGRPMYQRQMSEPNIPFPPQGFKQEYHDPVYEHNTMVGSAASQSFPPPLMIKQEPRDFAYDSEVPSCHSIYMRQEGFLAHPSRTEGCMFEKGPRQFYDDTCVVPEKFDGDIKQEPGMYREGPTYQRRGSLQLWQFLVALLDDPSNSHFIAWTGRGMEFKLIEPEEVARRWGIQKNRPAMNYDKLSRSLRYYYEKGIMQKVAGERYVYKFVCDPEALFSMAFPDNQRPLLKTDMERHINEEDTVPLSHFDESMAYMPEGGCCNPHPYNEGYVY

Regarding ACTCGG, the binding signal with FLI1 was 1.07 fold enrichment (6-mer frequency, TF over GST control); with ELF1, 1.07 fold enrichment (6-mer frequency, TF over GST control); in the assay with EHF, 1.04 fold enrichment (6-mer frequency, TF over GST control); in the assay with ELK3, 1.06 fold enrichment (6-mer frequency, TF over GST control); in the assay with SPIC it was 1.08 fold enrichment (6-mer frequency, TF over GST control); with ELF4, 1.02 fold enrichment (6-mer frequency, TF over GST control). In addition, the binding signal with ETV2 was 1.03 fold enrichment (6-mer frequency, TF over GST control); in the assay with ELF3, 1.03 fold enrichment (6-mer frequency, TF over GST control); with ETV1, 1.03 fold enrichment (6-mer frequency, TF over GST control); with ERF, 1.04 fold enrichment (6-mer frequency, TF over GST control); with ETV7 it was 1.06 fold enrichment (6-mer frequency, TF over GST control); with ETV3, 1.04 fold enrichment (6-mer frequency, TF over GST control).

Turning to AGTTTT, the binding signal in the assay with FLI1 was 1.05 fold enrichment (6-mer frequency, TF over GST control); with EHF, 1.02 fold enrichment (6-mer frequency, TF over GST control); with SPIB it was 1.08 fold enrichment (6-mer frequency, TF over GST control); with ELK3, 1.14 fold enrichment (6-mer frequency, TF over GST control); with ELF4, 1.04 fold enrichment (6-mer frequency, TF over GST control); with ELF3, 1.01 fold enrichment (6-mer frequency, TF over GST control). Further, the binding signal with ERF was 1.09 fold enrichment (6-mer frequency, TF over GST control); in the assay with ETV7, 1.02 fold enrichment (6-mer frequency, TF over GST control); with ETV3, 1.07 fold enrichment (6-mer frequency, TF over GST control).
